In PubChem BioAssay (EPA / NIEHS):
Records with an inconclusive call do not appear. The source made the active and inactive calls. How the source made its calls: active means hit-call score of the fitted dose curve at least 0.9, where 1 is the maximum; inconclusive means response in the unintended direction; inactive means score below 0.9.

What follows are molecules tested on HMG-CoA synthase (HMGCS2), HMGCS2 (gene 3158) (assay: CLD_HMGCS2_6hr: CellzDirect (CLD) Gene Expression Assay for HMG-CoA synthase (HMGCS2) at 6 hours (AID 2283682);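 further: actives raise HMGCS2 transcript above the 0.2% DMSO vehicle baseline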).
Protocol: CLD_6hr is a cell-based, multiplexed-readout assay that uses hepatocyte, a human liver primary cell, with measurements taken at 6 hours after chemical dosing in a 96-well plate.CLD_HMGCS2_6hr is one of 16 assay component(s) measured or calculated from the CLD_6hr assay. It is designed to make measurements of mRNA induction, a form of inducible reporter, as detected with chemiluminescence signals by Quantitative Nuclease Protection Assay (qNPA) technology.Data from the assay component CLD_HMGCS2_6hr was analyzed at the endpoint, CLD_HMGCS2_6hr, in the positive analysis fitting direction relative to DMSO as the negative control and baseline of activity. Using a type of inducible reporter, gain-of-signal activity can be used to understand changes in the reporter gene as they relate to the gene HMGCS2. Furthermore, this assay endpoint can be referred to as a primary readout. To generalize the intended target to other relatable targets, this assay endpoint is annotated to the lyase intended target family, where subfamily is HMG-CoA synthase.
Human hepatocyte cultures were treated daily for two consecutive days with fresh dosing solutions containing appropriate concentrations of the 320 ToxCast chemicals (chemical identities were blinded to CellzDirect and other ToxCast collaborators), vehicle control (0.2% DMSO), and positive control inducers as summarized in Table 1. Due to the large number of treatment groups and chemicals examined, the ToxCast chemicals were divided into two groups (spanning two independent cultures of hepatocytes from separate donor preparations (Hu778: ToxCast plates 1 and 2; Hu776: ToxCast plates 3 and 4). Each preparation of human hepatocyte cultures was treated with respective vehicle control, medium only control, set of six positive controls/reference chemicals for the five hepatic receptor pathways, and a subset of eight of the ToxCast chemicals (indoxacarb, pyrithiobac-sodium, norflurazon, cyhalofop-butyl, methomyl, thiram, acetochlor, and propiconazole). These replicate data, coupled with internal replicates designed within the blinded ToxCast chemical library, provided additional data to evaluate interindividual differences between hepatocyte preparations and their potential impact on chemical profiles.Cell morphology and integrity were evaluated using phase-contrast microscopy as an indicator of hepatocyte cell health (Tyson & Green, 1987). Cultures for each treatment group (i.e., media, vehicle [0.2% DMSO], positive control inducers [multiple concentrations], and the ToxCast chemicals [multiple concentrations]) were observed and cell morphology was assessed relative to vehicle control cultures at each harvest time point (0, 6, 24, or 48 h). […] Images were evaluated at the conclusion of the study to assess changes in cell integrity and account for the effects of chemical exposure on uncharacteristic changes in concentration-dependent gene expression profiles. The results from these determinations of apparent cytotoxicity were annotated (yes/no) alongside the corresponding qNPA data for reference.At the conclusion of each treatment period, hepatocyte cultures (96-well) were washed with 1 volume of HBSS, lysed by addition of 25 ul ArrayPlate lysis buffer (HTG, Tucson, AZ), and 70 ul/well of Denaturation Oil, denatured by incubation at 95C for 10 min, and frozen at approximately -70C until analysis by nuclease protection assay (qNPA) (Roberts et al., 2007). For qNPA analysis, cell lysates were thawed at 50C for approximately 30 min, qNPA probes were added, and samples were incubated at 95C for 10 min to begin the detection process by denaturing the target RNA, dissociating the duplexes and secondary structure hybridization. At the conclusion of the hybridization period, S1 nuclease reagent was added to each sample to digest all nonprotected nucleotides at 50C for 60-90 min. […]

SMILES | outcome | AC50
CNC(=O)/C=C(\C)OP(=O)(OC)OC | inactive | –
CC1(c2ccc(Oc3ccccc3)cc2)OC(=O)N(Nc2ccccc2)C1=O (centres undefined) | inactive | –
Oc1ccc(Cl)cc1Cc1ccccc1 | inactive | –
O=C(Nc1ccccc1)Nc1cnns1 | inactive | –
Oc1cc(Cl)ccc1Oc1ccc(Cl)cc1Cl | inactive | –
CC(C)(C)C(O)C(Oc1ccc(Cl)cc1)n1cncn1 (centres undefined) | inactive | –
O=C(O)C(F)(F)C(F)(F)C(F)(F)C(F)(F)C(F)(F)C(F)(F)C(F)(F)F | inactive | –
CCOc1nc(NC)nc(NC(=O)NS(=O)(=O)c2ccccc2C(=O)OC)n1 | inactive | –
CCN(CC)C(=O)SCc1ccc(Cl)cc1 | inactive | –
CC[C@H](C)[C@H]1O[C@]2(C=C[C@@H]1C)C[C@@H]1C[C@@H](C/C=C(\C)[C@@H](O[C@H]3C[C@H](OC)[C@@H](O[C@H]4C[C@H](OC)[C@@H](O)[C@H](C)O4)[C@H](C)O3)[C@@H](C)/C=C/C=C3\CO[C@@H]4[C@H](O)C(C)=C[C@@H](C(=O)O1)[C@]34O)O2 (tested in a mixture with another compound) | inactive | –
Cc1cc(C)nc(NC(=O)NS(=O)(=O)c2ccccc2C(=O)OC2COC2)n1 | inactive | –
O=S(=O)(O)C(F)(F)C(F)(F)C(F)(F)C(F)(F)C(F)(F)C(F)(F)C(F)(F)C(F)(F)F | – | 3970 nM (active)
O=C1c2ccccc2C(=O)N1SC(Cl)(Cl)Cl | inactive | –
COC(=O)c1ccccc1CS(=O)(=O)NC(=O)Nc1nc(OC)cc(OC)n1 | inactive | –
O=C(O)CCCOc1ccc(Cl)cc1Cl | inactive | –
CCC(C)Nc1c([N+](=O)[O-])cc(C(C)(C)C)cc1[N+](=O)[O-] (centres undefined) | inactive | –
N#CN | inactive | –

SMILES | outcome | AC50
CCc1ccc(C(=O)NN(C(=O)c2cc(C)cc(C)c2)C(C)(C)C)cc1 | inactive | –
CNC(=O)CSP(=S)(OC)OC | inactive | –
CNC(=O)Oc1cccc(N=CN(C)C)c1 | inactive | –
COP(=O)(OC)OC=C(Cl)Cl | inactive | –
CCOCN(C(=O)CCl)c1c(C)cccc1CC | inactive | –
O=C(O)COc1ccc(Cl)cc1Cl | inactive | –
CCS(=O)(=O)c1cccnc1S(=O)(=O)NC(=O)Nc1nc(OC)cc(OC)n1 | inactive | –
Clc1ccccc1-c1nnc(-c2ccccc2Cl)nn1 | inactive | –
COC(=O)c1ccccc1S(=O)(=O)NC(=O)Nc1nc(C)nc(OC)n1 | – | 11.7 nM (active)
O=S1OCC2C(CO1)C1(Cl)C(Cl)=C(Cl)C2(Cl)C1(Cl)Cl (centres undefined) | inactive | –
O=[N+]([O-])/N=C1\NCCN1Cc1ccc(Cl)nc1 | inactive | –
OCCOc1ccccc1 | inactive | –
CCCN(CCOc1c(Cl)cc(Cl)cc1Cl)C(=O)n1ccnc1 | inactive | –
COc1cc(OC)nc(NC(=O)NS(=O)(=O)c2cc(NC=O)ccc2C(=O)N(C)C)n1 | inactive | –
[2H]C1([2H])[n+]2ccccc2-c2cccc[n+]2C1([2H])[2H] | inactive | –
Cc1[nH]c(=O)n(C(C)(C)C)c(=O)c1Cl | inactive | –
CNC(=O)Oc1ccccc1OC(C)C | inactive | –
